In the library only some 2.8% were active in any assay of this set; here they are far more common.
BRCA1 expr up: BRCA1 expression activation; MCF7-BRCA1-FFLuc reporter, luminescence, 48 h; response scale: scaled: vehicle 0%, 10 µM genistein 100%; Potency, µM (series often up to 46.1 µM), for inactives: at the top dose activation, hits mostly activators; hit rate 1.1% among 380,000; AID 624202; further: nearly all actives have a fitted effect of over 80% in size
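Using MCF7 cells harboring a BRCA1 firefly luciferase reporter, plated 2 h before compound pinning, the screen measured luminescence after 48 h incubation. Responses were normalized to DMSO and 10 microM genistein, then fitted for concentration-effect.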
GLP1R ag: activates the human GLP-1 receptor; Potency, µM (doses to about 45.6 µM), without a hit: at the highest dose activation, usual class: activators; HEK293 GLP-1R CRE-luciferase, luminescence, 4-6 h; cells express a hypersensitive GLP-1R form; P43220; AID 624172; hit rate 0.007% among 380,000; further: % of control where 0% means no effect
Target sequence (P43220 whole entry, looked up): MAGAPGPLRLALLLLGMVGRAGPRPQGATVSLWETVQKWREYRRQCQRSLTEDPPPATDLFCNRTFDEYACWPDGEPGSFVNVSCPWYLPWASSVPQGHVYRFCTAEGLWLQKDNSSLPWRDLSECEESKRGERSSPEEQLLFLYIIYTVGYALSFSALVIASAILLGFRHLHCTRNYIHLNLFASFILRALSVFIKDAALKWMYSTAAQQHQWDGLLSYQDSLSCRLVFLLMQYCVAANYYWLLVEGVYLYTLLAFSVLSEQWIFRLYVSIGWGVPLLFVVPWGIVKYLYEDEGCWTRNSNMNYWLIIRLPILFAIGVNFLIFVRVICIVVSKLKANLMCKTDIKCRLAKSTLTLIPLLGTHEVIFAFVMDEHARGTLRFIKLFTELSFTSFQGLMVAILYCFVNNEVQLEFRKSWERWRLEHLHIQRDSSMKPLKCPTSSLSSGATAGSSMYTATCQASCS
GLP1R inv ag: acts as inverse agonist at human GLP-1 receptor. hit rate 1.6% among 410,000. P43220. Potency, µM (highest dose often 38.3 µM), for the others: at the top dose activity change, negative = inhibition, usual class: inhibitors. HEK293 GLP-1R CRE-luciferase, luminescence, 24 h; GLP-1R form is constitutively active. AID 624417; further: on the % scale 0 is the no-effect control and ±100 the full control effect; nearly all actives have a fitted effect of over 55% in size
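Using stably transfected HEK293 (constitutively active GLP-1R, cAMP-luciferase reporter), compounds were incubated 24 hr and luciferase measured by luminescence.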
Mito fusion act: blocks mitochondrial division or promotes mitochondrial fusion. S. cerevisiae fusion-defective mutant growth rescue, CellTiterGlo 48 h. Potency, µM (highest dose often 46.1 µM), inactives show at the top dose growth rescue (activation), hits mostly activators. hit rate 0.23% among 320,000. AID 485298; further: % of control where 0% means no effect; nearly all actives have a fitted effect of over 45% in size
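Growth-rescue viability read-out: after 48 h at the non-permissive 37C in glycerol/ethanol YPEG, yeast mitochondrial fusion mutants are measured by CellTiterGlo luminescence; compounds (23 nl pinned per well) restoring growth score as division inhibitors or fusion activators.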
HEK293 tox: cytotoxic in the GLP-1 receptor inverse agonist counter-screen. hit rate 0.13% among 410,000. AID 624418. HEK293 cAMP-luciferase reporter cells, luminescence, 24 h. Potency, µM (top dose mostly 38.3 µM), without a hit: at the highest dose activity change, negative = inhibition, actives largely listed as inhibitors;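 further: loss of luciferase light is scored as toxicity; on the % scale 0 is the no-effect control and ±100 the full control effect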
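Luminescence readout: signal drop marks cytotoxicity. Plated cells grew 12 h at 37 °C, 5% CO2, received 23 nL compound for 24 h, then got luciferase reagent, read after 12 min at RT.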
* marks the source's active call; other numbers are inactive results; ? = inconclusive; nt = no result shown. The call rests on the fitted dose curve; in most records, active means well fitted curve in the direction sought with a large enough effect; inconclusive means small, poorly fitted or top-dose-only effect, or another doubt; inactive means no such curve, though single readings can be large; an effect the other way counts as inactive or inconclusive. Potency means the concentration at half of the fitted maximal effect.

SMILES | BRCA1 expr up | GLP1R ag | GLP1R inv ag | Mito fusion act | HEK293 tox
CC(=O)Nc1cc(C(F)(F)F)ccc1OCC1CCCO1 (centres undefined) | -6% | -2% | 5% | 2% | 2%
Cc1ccccc1C(=O)N(C)c1ccccc1C(=O)NCc1ccccc1 | 3% | -1% | 6% | 0% | -3%
CC(C)COc1ccc(C(=O)Nc2sc3c(c2C(=O)O)CC(C)(C)OC3)cc1 | -26% | 1% | 11µM* | 21% | -23%
CCOc1ccc2[nH]c(O)c(NC(C)=O)c2c1 | -3% | -1% | 3% | -8% | 14%
CN(C)c1ccc(N=Nc2nc3ccccc3n2C)cc1 | -58% | -9% | ? | -21% | 5µM*
CCSc1nc2ccccc2n1CCOc1ccccc1 | 14µM* | 5% | ? | 23% | 10%
CNc1nn(-c2cccc(Cl)c2)nc1N | 10µM* | 12% | ? | 5% | -19%
CCOc1ccccc1NC(=O)CSc1nc2ccccc2nc1N1CCOCC1 | -18% | 5% | 10µM* | -4% | 6%
COC(=O)c1cc(-c2cc(OC)ccc2OC)nc2c1c(=O)n(C)c(=O)n2Cc1ccccc1 | -28% | 11% | 10% | -14% | 1%
CC1CCCN(c2ncnc3c2cnn3-c2ccc(F)cc2)C1 (centres undefined) | nt | nt | 8.9µM* | nt | -4%
CCc1ccccc1NC(=O)c1cc(S(=O)(=O)N(CC)c2ccccc2)ccc1F | nt | nt | 11µM* | nt | 0%
CCC1CCc2sc(C(=O)NC3CCN(Cc4ccccc4)CC3)cc2C1 (centres undefined) | -39% | 8% | 5µM* | ? | ?
CCOc1ccc(NC(=S)N(CCc2c(C)[nH]c3ccc(C)cc23)Cc2ccco2)cc1 | -38% | -5% | 7.9µM* | 21% | 14%
Nc1ccc(SC(F)(F)F)cc1 | 19% | 0% | 0% | -2% | 1%
Cc1nn(Cc2ccc(Cl)cc2Cl)c(C)c1NC(=O)c1ccc(COc2cc(Cl)ccc2Cl)o1 | -24% | 2% | ? | -2% | -12%
CCn1c(=O)cc(SCC(=O)NCCN2CCN(Cc3ccccc3)CC2)c2ccccc21 | -31% | -1% | -10% | 3% | -13%
Cc1cccc(N2CCN(c3ccc(C(=O)O)cc3NC(=O)c3cccc(Cl)c3)CC2C)c1 (centres undefined) | 4% | nt | -26% | nt | -15%
CC(=O)n1nc(-c2ccco2)nc1SCc1ccccc1 | 11µM* | -3% | 19% | 3% | 3%
Fc1ccc(C2=NN(c3ccccc3)C(c3ccco3)C2)cc1 (centres undefined) | -11% | 0% | ? | -10% | 33%
CC(/C=C/c1ccc(O)cc1)=N/O | 13µM* | 6% | 8% | 4% | 0%
COc1ccccc1Nc1nc2ccccc2n1C | 4.5µM* | 0% | -7% | -2% | 19%
Cc1cccc(NC(=O)COc2ccccc2)c1 | 3% | ? | -1% | 2% | -6%
CC1CCCN(C(=O)Cc2cn(Cc3cccc(Cl)c3)c3ccccc23)C1 (centres undefined) | -40% | -3% | ? | ? | -6%
CCc1ccc(C2CC(c3ccc(Cl)cc3)n3nc(N)nc3N2)cc1 (centres undefined) | -1% | 0% | -17% | 7% | 15%
O=C(CSc1ccc(-c2cccs2)nn1)c1cccs1 | 11µM* | 11% | 18% | 2% | 1%
SMILES | BRCA1 expr up | GLP1R ag | GLP1R inv ag | Mito fusion act | HEK293 tox
Cc1ccc(-c2cc(C(=O)NCc3ccco3)no2)cc1 | 4µM* | 1% | 10% | -9% | 3%
CCOC(=O)c1n[nH]n2c1nc(=S)c1ccccc12 | -2% | 7% | -14% | 14µM* | -25%
CCCCOC(=O)C1=C(C)NC(=O)NC1c1cccc([N+](=O)[O-])c1 (centres undefined) | -1% | 9% | 1% | 1% | -7%
CN1C(=O)C2(C(C#N)=C(N)N(c3ccc(Cl)cc3)C3=C2C(=O)CC(C)(C)C3)c2ccccc21 (centres undefined) | -10% | -3% | -11% | 0% | 11%
Cc1cc(C(=O)CSc2nnnn2C)c(C)n1-c1ccc2c(c1)OCCO2 | 7.9µM* | 1% | 4% | 3% | 2%
CN(CCO)CC(O)CN(c1ccccc1)c1ccccc1 (centres undefined) | 37% | -3% | ? | -5% | -23%
